Test systems include K-562 leukemia; MALME-3M melanoma; SF-268 CNS; SNB-19 CNS; UACC-62 melanoma.
Common to all, as to experiment: NCI-60 one-dose screen, 48 h (100 = growth as untreated, 0 = no growth, -100 = all killed)
Another assay has as its system DU-145 prostate. As to conditions: 10 µM unless noted.
The subject of a further assay is MDA-MB-231 breast. Conditions: 10 µM unless noted.
The next assay has as its system RXF 393 renal. As to conditions: 10 µM unless noted.
Another assay deals with SF-295 CNS. As to conditions: 10 µM unless noted.
The subject of another assay is SF-539 CNS. As to conditions: 10 µM unless noted.
The test system of a further assay is UACC-257 melanoma. Conditions: 10 µM unless noted.
The next assay relates to M14 melanoma. Conditions: 10 µM unless noted.
The subject of a further assay is HCT-15 colon. As to conditions: 10 µM unless noted.
The next assay deals with HT29 colon. As to conditions: 10 µM unless noted.
A further assay concerns SNB-75 CNS. Conditions: 10 µM unless noted.
For the next assay, the system named is U251 CNS. Conditions: 10 µM unless noted.
In a further assay the test system is PC-3 prostate. Conditions: 10 µM unless noted.
A further assay concerns SK-MEL-5 melanoma. As to conditions: 10 µM unless noted.
The next assay has as its system LOX IMVI melanoma. Conditions: 10 µM unless noted.
For the next assay, the system named is SK-MEL-28 melanoma. Conditions: 10 µM unless noted.

Values joined by “and” are separate entries in the source; they are usually repeats but may differ in a detail not shown here. Equal values may be shown once. Compounds without any hit were thinned out: in the full panel of roughly 83,000, 20% have a hit.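 Each cell line was grown in a 96-well plate and treated with one concentration of compound for 48 hours. Values below 10 were considered active.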 Active and inactive are the calls of the source.

As for `O=C1C2=C(Nc3cc([N+](=O)[O-])ccc3N2)OC1c1c2ccccc2cc2ccccc12` (stereo not given), the growth was 74.6% (inactive) with DU-145 prostate; 21.6% (inactive) in the assay with K-562 leukemia (10 µM unless noted); 97.9% (inactive) in the assay on MALME-3M melanoma (10 µM unless noted); 65.8% (inactive) in the assay with MDA-MB-231 breast; 65.1% (inactive) in the assay with RXF 393 renal; 33.2% (inactive) in the assay with SF-268 CNS (10 µM unless noted). In addition, the growth is 57.5% (inactive) in the assay with SF-295 CNS; 58.8% (inactive) in the assay on SF-539 CNS; 74.4% (inactive) with UACC-257 melanoma; 70.1% (inactive) in the assay on M14 melanoma; 20.5% (inactive) in the assay on HCT-15 colon; 51.4% (inactive) in the assay on HT29 colon. The growth was 52.4% (inactive) in the assay with SNB-75 CNS; 40.2% (inactive) in the assay on SNB-19 CNS (10 µM unless noted); 31.4% (inactive) in the assay on U251 CNS; 20.5% (inactive) in the assay with PC-3 prostate; 56.7% (inactive) in the assay with SK-MEL-5 melanoma; 44.6% (inactive) with UACC-62 melanoma (10 µM unless noted). In addition, the growth in the assay with LOX IMVI melanoma was 38.1% (inactive); with SK-MEL-28 melanoma, 77.5% (inactive).

For `CCC1OC(OC)C=CC1=O` (stereo not given), the growth with DU-145 prostate is 107% (inactive); in the assay with K-562 leukemia (10 µM unless noted), 87.2% (inactive); in the assay with MALME-3M melanoma (10 µM unless noted) it was 99.9% (inactive); in the assay on MDA-MB-231 breast, 106% (inactive); with RXF 393 renal it was 113% (inactive); with SF-268 CNS (10 µM unless noted) it was 108% (inactive). In addition, the growth in the assay on SF-295 CNS was 98.1% (inactive); in the assay with SF-539 CNS, 101% (inactive); in the assay on UACC-257 melanoma, 117% (inactive); in the assay with M14 melanoma, 104% (inactive); in the assay with HCT-15 colon, 109% (inactive); in the assay on HT29 colon, 113% (inactive). In addition, the growth is 95% (inactive) in the assay on SNB-75 CNS; 91.5% (inactive) with SNB-19 CNS (10 µM unless noted); 113% (inactive) in the assay on U251 CNS; 97.1% (inactive) with PC-3 prostate; 103% (inactive) in the assay with SK-MEL-5 melanoma; 85% (inactive) in the assay with UACC-62 melanoma (10 µM unless noted). For the same molecule, the figures for the growth in the assay on LOX IMVI melanoma and in the assay with SK-MEL-28 melanoma were 103% (inactive) and 106% (inactive), respectively.

In the case of `C[n+]1c(/C=C/c2ccc([N+](=O)[O-])cc2)ccc2ccccc21`, the growth with DU-145 prostate was 104% (inactive); with K-562 leukemia (10 µM unless noted), 88.7% (inactive); in the assay with MALME-3M melanoma (10 µM unless noted) it was 90.9% (inactive); in the assay on MDA-MB-231 breast, 115% (inactive); with RXF 393 renal, 92.9% (inactive); in the assay with SF-268 CNS (10 µM unless noted), 102% (inactive). For the same molecule, the growth was 100% (inactive) in the assay with SF-295 CNS; 103% (inactive) in the assay on SF-539 CNS; 106% (inactive) in the assay with UACC-257 melanoma; 101% (inactive) in the assay on M14 melanoma; 98.6% (inactive) in the assay on HCT-15 colon; 104% (inactive) in the assay on HT29 colon. In addition, the growth with SNB-75 CNS is 92.5% (inactive); with SNB-19 CNS (10 µM unless noted) it was 108% (inactive); in the assay with U251 CNS, 99.6% (inactive); with PC-3 prostate, 90% (inactive); with SK-MEL-5 melanoma, 97.9% (inactive); with UACC-62 melanoma (10 µM unless noted), 95.6% (inactive). Moreover, the results for the growth with LOX IMVI melanoma and in the assay with SK-MEL-28 melanoma were 92.3% (inactive) and 121% (inactive), respectively.

For `COc1cc(NS(C)(=O)=O)ccc1Nc1c2ccccc2nc2ccccc12`, the growth in the assay with DU-145 prostate was -34.4% [2.5 µM] (active); with K-562 leukemia (2.5 µM), 29.2% (inactive); in the assay with K-562 leukemia (10 µM) it was 0.97% (active) and 16.8% (inactive) and 23.4% (inactive); in the assay with MALME-3M melanoma (2.5 µM), 43.4% (inactive); in the assay on MALME-3M melanoma (10 µM), -25.4% (active) and 20.4% (inactive) and 25.4% (inactive); in the assay with MDA-MB-231 breast, 98.2% [2.5 µM] (inactive). Also, the growth with RXF 393 renal was 6.88% [2.5 µM] (active); in the assay on SF-268 CNS (2.5 µM), 35.1% (inactive); in the assay with SF-268 CNS (10 µM) it was 25.1% (inactive) [middle of 4 runs]; in the assay with SF-295 CNS, 3.7% [2.5 µM] (active); in the assay on SF-539 CNS, -34.3% [2.5 µM] (active); in the assay on UACC-257 melanoma it was 5.31% [2.5 µM] (active). Besides, the growth was 8.39% (active) [middle of 4 runs] in the assay on M14 melanoma; 29.4% [2.5 µM] (inactive) in the assay on HCT-15 colon; 43.4% [2.5 µM] (inactive) with HT29 colon; 27.9% [2.5 µM] (inactive) in the assay on SNB-75 CNS; 14.5% (inactive) in the assay on SNB-19 CNS (2.5 µM); -26% (active) and 28.9% (inactive) and 35.6% (inactive) with SNB-19 CNS (10 µM). Also, the growth in the assay with U251 CNS was 18.7% [2.5 µM] (inactive); with PC-3 prostate, 52.8% [2.5 µM] (inactive); in the assay with SK-MEL-5 melanoma, 3.48% [2.5 µM] (active); with UACC-62 melanoma (2.5 µM), 29.1% (inactive); with UACC-62 melanoma (250 µM), -86.2% (active) and -100% (active); with LOX IMVI melanoma, 23.8% [2.5 µM] (inactive). In addition, the growth with SK-MEL-28 melanoma is 52.5% (inactive) and 63.7% (inactive) and 53.8% (inactive).

`Nc1ncnc2c1ncn2C1OC(CO)C(O)C1O` (stereo not given): the growth is 116% (inactive) and 47.5% (inactive) and 106% (inactive) with DU-145 prostate; 93.5% (inactive) and 26.1% (inactive) and 116% (inactive) in the assay with K-562 leukemia (10 µM unless noted); 147% (inactive) and 107% (inactive) and 128% (inactive) with MALME-3M melanoma (10 µM unless noted); 122% (inactive) and 52.5% (inactive) and 113% (inactive) in the assay on MDA-MB-231 breast; 115% (inactive) and 103% (inactive) with RXF 393 renal; 106% (inactive) and 121% (inactive) and 102% (inactive) in the assay with SF-268 CNS (10 µM unless noted). For the same molecule, the growth in the assay with SF-295 CNS is 105% (inactive) and 104% (inactive) and 100% (inactive); with SF-539 CNS, 109% (inactive) and 98% (inactive) and 91.5% (inactive); in the assay with UACC-257 melanoma it was 84.9% (inactive) and 124% (inactive) and 105% (inactive); with M14 melanoma it was 111% (inactive) and 115% (inactive); with HCT-15 colon it was 109% (inactive) and 33.5% (inactive) and 105% (inactive); in the assay on HT29 colon, 109% (inactive) and 35.6% (inactive) and 98.4% (inactive). Also, the growth with SNB-75 CNS was 99.1% (inactive) and 50.2% (inactive) and 91.3% (inactive); with SNB-19 CNS (10 µM unless noted) it was 106% (inactive) and 67.8% (inactive) and 100% (inactive); with U251 CNS, 107% (inactive) and 92.7% (inactive) and 104% (inactive); with PC-3 prostate it was 81.4% (inactive) and 29.8% (inactive) and 98.9% (inactive); in the assay with SK-MEL-5 melanoma, 107% (inactive) and 103% (inactive) and 102% (inactive); in the assay on UACC-62 melanoma (10 µM unless noted), 110% (inactive) and 82.7% (inactive) and 101% (inactive). Moreover, the growth was 106% (inactive) and 57.2% (inactive) and 94.6% (inactive) in the assay on LOX IMVI melanoma; 116% (inactive) and 124% (inactive) and 125% (inactive) with SK-MEL-28 melanoma.

For `CC(=Nc1ccc(N(C)C)cc1)c1ccccc1`, the growth with DU-145 prostate was 46.9% (inactive); in the assay on K-562 leukemia (10 µM unless noted), 22.5% (inactive); in the assay with MALME-3M melanoma (10 µM unless noted), 85.5% (inactive); with MDA-MB-231 breast, 66.5% (inactive); with RXF 393 renal it was 72.8% (inactive); in the assay on SF-268 CNS (10 µM unless noted), 82.3% (inactive). Further, the growth in the assay with SF-295 CNS was 44.4% (inactive); in the assay on SF-539 CNS, 56.7% (inactive); in the assay with UACC-257 melanoma, 59.4% (inactive); in the assay on M14 melanoma, 66.1% (inactive); in the assay with HCT-15 colon, 68.5% (inactive); in the assay on HT29 colon, 35.2% (inactive). Moreover, the growth in the assay on SNB-75 CNS is 86% (inactive); in the assay on SNB-19 CNS (10 µM unless noted) it was 45% (inactive); in the assay on U251 CNS, 27.2% (inactive); in the assay on PC-3 prostate, 37.8% (inactive); in the assay on SK-MEL-5 melanoma, 54.6% (inactive); in the assay with UACC-62 melanoma (10 µM unless noted) it was 68% (inactive). In addition, the growth with LOX IMVI melanoma is 60.2% (inactive); in the assay on SK-MEL-28 melanoma, 65.4% (inactive).

The values above are taken from PubChem BioAssay (NCI).
